# FEN1 inh – qHTS Assay for the Inhibitors of Human Flap endonuclease 1 (FEN1). Recombinant FEN1 flap cleavage, fluorescence, 15 min. P39748. hit rate 0.35% among 390,000. AID 588795, 2011. Potency, µM (doses to about 114 µM), without a hit: top-dose activity change, negative = inhibition, hits mostly inhibitors; also: % is scaled to controls: 0 for no effect and ±100 for the full control effect; nearly all actives have a fitted effect of over 65% in size
#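 Read-out was taken twice, immediately and after 15 min, following addition of 50 nM substrate to 10 nM FEN1 that had sat with test compound for 15 min at room temperature. Curves came from a four-parameter Hill model.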
# POLB inh – qHTS Assay for Inhibitors of DNA Polymerase Beta; P06746; Pol beta primer extension/strand displacement, fluorescence kinetic; Potency, µM (highest dose often 114 µM), for the others: top-dose activity change, negative = inhibition, usual class: inhibitors; hit rate 1.3% among 340,000; AID 485314, 2010; also: % is scaled to controls: 0 for no effect and ±100 for the full control effect
#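 Curves were derived by four-parameter Hill fits of normalized qHTS data. The kinetic fluorescent primer-extension read was taken at 0 and 10 min after 50 nM substrate, following a 15 min room-temperature preincubation of 10 nM enzyme with compounds.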
# Pol kappa inh – qHTS for Inhibitors of Polymerase Kappa; purified Pol kappa, fluorescent DNA synthesis assay, 10 min; hit rate 0.53% among 400,000; Potency, µM (top dose mostly 107 µM), for inactives: top-dose activity, negative = inhibition, usual class: inhibitors; AID 588579, 2011; also: % is scaled to controls: 0 for no effect and ±100 for the full control effect
#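 Inhibition of 10 nM Pol kappa is measured by a fluorescent read-out at 0 and 10 min following addition of 50 nM substrate (final), with a 15-min room-temperature compound preincubation.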
# Pol eta inh – qHTS for Inhibitors of Polymerase Eta. DNA polymerase eta (Homo sapiens), Q9Y253. recombinant Pol eta, fluorescent DNA replication assay. Potency, µM (series often up to 114 µM), for the others: at the highest dose activity change, negative = inhibition, most hits filed as inhibitors. hit rate 1.2% among 390,000. AID 588591, 2011; also: % is scaled to controls: 0 for no effect and ±100 for the full control effect
#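 Fluorescent replication assay: 50 nM final substrate added after a 15 min room-temperature compound preincubation with 10 nM enzyme. Signal taken at 0 min and again at 10 min.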
# TDP1 block – qHTS Assay for Inhibitors of Tyrosyl-DNA Phosphodiesterase (TDP1); hit rate 0.28% among 350,000; Tyrosyl-DNA phosphodiesterase 1 (Homo sapiens), Q9NUW8; recombinant TDP1, AlphaScreen DNA substrate cleavage; Potency, µM (top dose mostly 130 µM), without a hit: at the top dose activity change, negative = inhibition, hits mostly inhibitors; also: % is scaled to controls: 0 for no effect and ±100 for the full control effect; nearly all actives have a fitted effect of over 40% in size
#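 Steps: enzyme plus compound, 15 min RT; add biotin/phosphotyrosine-FITC oligonucleotide (15 nM final), react 5 min; add donor/acceptor beads (10 ug/ml final), 10 min; read AlphaScreen. Tdp1 at 1 nM final.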
# Pol iota inh – qHTS for Inhibitors of Polymerase Iota | DNA polymerase iota (Homo sapiens), Q9UNA4 | Pol iota fluorescent replication assay, 10 min | Potency, µM (series often up to 115 µM), for inactives: top-dose activity, negative = inhibition, usual class: inhibitors | hit rate 1% among 390,000
# Target sequence (Q9UNA4 whole entry, looked up): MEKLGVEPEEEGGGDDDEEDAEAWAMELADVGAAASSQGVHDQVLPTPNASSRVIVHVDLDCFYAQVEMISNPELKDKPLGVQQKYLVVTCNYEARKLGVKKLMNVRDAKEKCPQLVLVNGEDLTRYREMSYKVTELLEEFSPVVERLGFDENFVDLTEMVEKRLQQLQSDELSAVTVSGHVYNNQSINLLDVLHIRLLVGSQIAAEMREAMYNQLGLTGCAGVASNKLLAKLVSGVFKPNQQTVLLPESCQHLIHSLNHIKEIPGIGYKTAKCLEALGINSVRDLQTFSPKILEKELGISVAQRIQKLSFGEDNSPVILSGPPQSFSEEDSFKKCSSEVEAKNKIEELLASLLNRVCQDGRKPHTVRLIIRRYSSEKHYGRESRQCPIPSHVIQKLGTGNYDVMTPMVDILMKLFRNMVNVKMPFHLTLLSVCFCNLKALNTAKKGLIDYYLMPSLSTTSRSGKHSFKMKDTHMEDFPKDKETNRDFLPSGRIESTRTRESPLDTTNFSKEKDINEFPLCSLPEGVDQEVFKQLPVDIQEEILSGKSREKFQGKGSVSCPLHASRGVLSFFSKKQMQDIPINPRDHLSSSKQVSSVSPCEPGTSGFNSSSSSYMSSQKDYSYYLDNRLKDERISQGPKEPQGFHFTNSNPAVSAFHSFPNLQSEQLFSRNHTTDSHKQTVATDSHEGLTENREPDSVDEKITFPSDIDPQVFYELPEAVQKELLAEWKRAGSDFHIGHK
#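 Pol iota at 10 nM preincubated 15 min with compounds at room temperature; reaction started with fluorescent substrate, 50 nM final. Fluorescence read kinetically at 0 and 10 min; buffer-only wells as negative control.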
# * hit, by the source's call; ? = inconclusive; . = not tested or not shown; [ ] = remark or other dose. A selection: hits, their analogues and other compounds. The true share with any hit is near 2.4%. Calls follow the shape of the dose curve; as a rule, active = well fitted curve in the direction sought with a large enough effect; inconclusive = small, poorly fitted or top-dose-only effect, or another doubt; inactive = no such curve, though single readings can be large; an effect the other way counts as inactive or inconclusive. Potency is read from the fitted curve at half-maximal effect.
SMILES,FEN1 inh,POLB inh,Pol kappa inh,Pol eta inh,TDP1 block,Pol iota inh
COC(=O)c1ccc(OC(=O)c2ccccn2)cc1,-5%,?,-9%,9%,-3%,18µM*
CN1CCc2sc(NC(=O)Cc3ccccc3)c(C(=O)Nc3ccc(Cl)cc3)c2C1,.,.,.,.,-6%,.
CCOc1ccc(CNC(=O)C2CCN(S(=O)(=O)c3cn(C)cn3)CC2)cc1OC,7%,1%,-10%[60.1 µM],-6%,-1%,?
COc1ccc(N(CC(C)C)S(=O)(=O)c2nnc(NC(=O)c3ccco3)s2)cc1,-3%,0%,-18%,79µM*,4%,?
O=C(O)CCc1ccc(-c2cccs2)n1Cc1ccco1,-2%,50µM*,-8%,?,0%,?
O=C(CSc1nc(NS(=O)(=O)c2ccccc2)cc(=O)[nH]1)Nc1ccc(Cl)cc1,-11%,20µM*,45µM*,-19%,7.1µM*,16µM*
COc1ccc(-c2cc(=O)c3ccc(F)cc3[nH]2)cc1,.,.,-13%,.,6%[234 µM],.
COc1ccc(C2Nc3ccccc3C(=O)N2CC(C)(C)C)cc1COc1ccc(NC(C)=O)cc1 (stereo not given),.,.,.,.,4%,.
COc1ccc(S(=O)(=O)Nc2nc3ccccc3nc2Nc2ccc3c(c2)OCO3)cc1,.,2%,.,.,3%,.
Cc1ccc(-n2nc3ccc(NC(=O)c4ccco4)cc3n2)cc1,3%,25µM*,-41%,?,-6%,?
CCc1ccc2[nH]cc(S(=O)(=O)c3ccc(C(C)C)cc3)c(=O)c2c1,-6%,1%,-14%,-2%,9%,6%
O=C(NCc1ccco1)C1CCCN(S(=O)(=O)c2ccc(-n3cnnn3)cc2)C1 (stereo not given),1%,25µM*,?,20µM*,-1%,?
O=C1C=CC(=O)c2c1ccc1c2ccc2ccccc21,.,.,-19%[12 µM],.,13%[56.1 µM],.
CC(C)C(NC(=O)OCc1ccccc1)C(=O)OCC(=O)NC1CC1 (stereo not given),0%,-9%,1%,-20%,2%,25%
O=C1CCCC(O)=C1N=Nc1c(Cl)cc(C(F)(F)F)cc1Cl,-25%,?,?,-17%,11%,79µM*
Cc1ccc(CNC(=O)c2c[nH]c3ccc(S(=O)(=O)Nc4ccc(C(C)C)cc4)cc3c2=O)cc1,-5%,-30%,2%[60.1 µM],79µM*,.,?
CO[C@@H]1COC(=O)[C@H]2CCCN2C(=O)[C@@H](C)COC(=O)[C@H](COCc2ccccc2)NC(=O)C/C=C\[C@H]1C,.,.,.,.,7%[21 µM],.
COc1cc(/C=C/c2ccnc3ccccc23)cc(OC)c1OC,?,.,1%,.,.,22%
Cc1cc[n+](-c2[nH]c(=O)sc2/C=N/N=C(\[O-])CCn2c3ccccc3c3ccccc32)cc1,-15%,?,-13%,-13%,5%,-5%
CCN(c1ccccc1)S(=O)(=O)c1ccc2[nH]cc(C(=O)NCCOC)c(=O)c2c1,-1%,-13%,-30%,?,-2%,-18%
CCn1c(O)c(/C=C2\C=NN=C2c2ccc(C)cc2)sc1=S,-6%,44%,-14%,-21%,8%,89µM*
CO[C@H]1C[C@@H](O[C@@H]2[C@H](C)[C@H](O[C@@H]3O[C@@H](C)C[C@@H](N(C)C)[C@@H]3O)[C@H](C)C[C@]3(CO3)C(=O)[C@H](C)[C@H](O)[C@H](C)[C@H](C)OC(=O)[C@@H]2C)O[C@@H](C)[C@H]1O,.,.,-13%[19.4 µM],.,6%[56.1 µM],.
Cc1ccc(-c2cc(-c3ccc4c(c3)NC(=O)CO4)nc3c2COc2ccc(C)cc2-3)cc1,-6%,17%,-2%,-13%,3%,-4%
COc1ccc(CCC(=O)NCc2ccco2)cc1,20%,40µM*,?,20µM*,-2%,-53%
COc1ccc(-n2nnnc2SCC(=O)Nc2ccc3c(c2)OCCO3)cc1OC,-3%,-1%,-6%,?,-2%,50µM*
O=C1CC(c2cccs2)Sc2nc3ccccc3n21 (stereo not given),-4%,-27%,2%,-6%,2%,-10%
